# Results from PubChem BioAssay (EPA / NIEHS).
# Records with an inconclusive call do not appear. The source made the active and inactive calls. Rule for the calls: active = hit-call score of the fitted dose curve at least 0.9, where 1 is the maximum; inactive = score below 0.9.
# Read-out: Cytochrome P450 2C9 (Homo sapiens) (UniProt P11712)
# Test: CLD_CYP2C9_48hr: CellzDirect (CLD) Gene Expression Assay for xenobiotic metabolism (CYP2C9) at 48 hours (AID 2283701)
# Method: CLD_48hr is a cell-based, multiplexed-readout assay that uses hepatocyte, a human liver primary cell, with measurements taken at 48 hours after chemical dosing in a 96-well plate.CLD_CYP2C9_48hr is one of 16 assay component(s) measured or calculated from the CLD_48hr assay. It is designed to make measurements of mRNA induction, a form of inducible reporter, as detected with chemiluminescence signals by Quantitative Nuclease Protection Assay (qNPA) technology.Data from the assay component CLD_CYP2C9_48hr was analyzed at the endpoint, CLD_CYP2C9_48hr, in the positive analysis fitting direction relative to DMSO as the negative control and baseline of activity. Using a type of inducible reporter, gain-of-signal activity can be used to understand changes in the reporter gene as they relate to the gene CYP2C9. Furthermore, this assay endpoint can be referred to as a primary readout. To generalize the intended target to other relatable targets, this assay endpoint is annotated to the cyp intended target family, where subfamily is xenobiotic metabolism.
# Human hepatocyte cultures were treated daily for two consecutive days with fresh dosing solutions containing appropriate concentrations of the 320 ToxCast chemicals (chemical identities were blinded to CellzDirect and other ToxCast collaborators), vehicle control (0.2% DMSO), and positive control inducers as summarized in Table 1. Due to the large number of treatment groups and chemicals examined, the ToxCast chemicals were divided into two groups (spanning two independent cultures of hepatocytes from separate donor preparations (Hu778: ToxCast plates 1 and 2; Hu776: ToxCast plates 3 and 4). Each preparation of human hepatocyte cultures was treated with respective vehicle control, medium only control, set of six positive controls/reference chemicals for the five hepatic receptor pathways, and a subset of eight of the ToxCast chemicals (indoxacarb, pyrithiobac-sodium, norflurazon, cyhalofop-butyl, methomyl, thiram, acetochlor, and propiconazole). These replicate data, coupled with internal replicates designed within the blinded ToxCast chemical library, provided additional data to evaluate interindividual differences between hepatocyte preparations and their potential impact on chemical profiles.Cell morphology and integrity were evaluated using phase-contrast microscopy as an indicator of hepatocyte cell health (Tyson & Green, 1987). Cultures for each treatment group (i.e., media, vehicle [0.2% DMSO], positive control inducers [multiple concentrations], and the ToxCast chemicals [multiple concentrations]) were observed and cell morphology was assessed relative to vehicle control cultures at each harvest time point (0, 6, 24, or 48 h). […] Images were evaluated at the conclusion of the study to assess changes in cell integrity and account for the effects of chemical exposure on uncharacteristic changes in concentration-dependent gene expression profiles. The results from these determinations of apparent cytotoxicity were annotated (yes/no) alongside the corresponding qNPA data for reference.At the conclusion of each treatment period, hepatocyte cultures (96-well) were washed with 1 volume of HBSS, lysed by addition of 25 ul ArrayPlate lysis buffer (HTG, Tucson, AZ), and 70 ul/well of Denaturation Oil, denatured by incubation at 95C for 10 min, and frozen at approximately -70C until analysis by nuclease protection assay (qNPA) (Roberts et al., 2007). For qNPA analysis, cell lysates were thawed at 50C for approximately 30 min, qNPA probes were added, and samples were incubated at 95C for 10 min to begin the detection process by denaturing the target RNA, dissociating the duplexes and secondary structure hybridization. At the conclusion of the hybridization period, S1 nuclease reagent was added to each sample to digest all nonprotected nucleotides at 50C for 60-90 min. […]
row,Compound,outcome
1,C#CCC1=C(C)C(OC(=O)C2C(C=C(C)C)C2(C)C)CC1=O (configuration not stated),inactive
2,Cc1ccn2nc(S(=O)(=O)Nc3c(F)cccc3F)nc2n1,inactive
3,CC(C)=CC1C(C(=O)OCN2C(=O)C3=C(CCCC3)C2=O)C1(C)C (configuration not stated),inactive
4,COP(=O)(OC)SCn1c(=O)oc2cc(Cl)cnc21,inactive
5,COc1cc(OC)nc(Sc2cccc(Cl)c2C(=O)O)n1,inactive
6,CCOP(=S)(OCC)OC(Cl)C(Cl)(Cl)Cl (configuration not stated),inactive
7,CC(C)N(C(=O)SCC(Cl)=C(Cl)Cl)C(C)C,inactive
8,CCCCOC(=O)[C@@H](C)Oc1ccc(Oc2ccc(C#N)cc2F)cc1,inactive
9,CNC(=O)ON=C(SC)C(=O)N(C)C,inactive
10,CCc1cccc(CC)c1N(COC)C(=O)CCl,inactive
11,CC(C)[C@H](C(=O)O[C@H](C#N)c1cccc(Oc2ccccc2)c1)c1ccc(Cl)cc1,inactive
12,CCOP(=O)(OCC)Oc1cc(C)nc(C(C)C)n1,inactive
13,CCOP(=S)(OCC)SCCSCC,inactive
14,CC(=NC#N)N(C)Cc1ccc(Cl)nc1,inactive
15,CCOP(=O)(SC(C)CC)N1CCSC1=O (configuration not stated),inactive
16,CCOP(=S)(OCC)Oc1ccc2c(C)c(Cl)c(=O)oc2c1,inactive
17,Cc1cc(C2CC2)nc(Nc2ccccc2)n1,inactive
18,CCOC(=O)COc1cc(-c2nn(C)c(OC(F)F)c2Cl)c(F)cc1Cl,inactive
19,CCCSP(=O)(OCC)SCCC,inactive

row,Compound,outcome
1,CCOP(=O)(NC(C)C)Oc1ccc(SC)c(C)c1 (configuration not stated),inactive
2,COc1ccc(C(=CC(=O)N2CCOCC2)c2ccc(Cl)cc2)cc1OC,inactive
3,CCC(=NOC/C=C/Cl)C1=C(O)CC(C2CCOCC2)CC1=O (configuration not stated),inactive
4,CSc1nnc(C(C)(C)C)c(=O)n1N,inactive
5,CC(COc1ccc(Oc2ccccc2)cc1)Oc1ccccn1 (configuration not stated),inactive
6,CSc1nc(NC(C)C)nc(NC(C)C)n1,inactive
7,CCOP(=S)(Oc1cnc(C(C)(C)C)nc1)OC(C)C (configuration not stated),inactive
8,CNc1cnn(-c2cccc(C(F)(F)F)c2)c(=O)c1Cl,inactive
9,COc1cccc(C(=O)NN(C(=O)c2cc(C)cc(C)c2)C(C)(C)C)c1C,inactive
10,COP(=O)(NC(C)=O)SC (configuration not stated),inactive
11,CON=C(C(=O)OC)c1ccccc1CON=C(C)c1cccc(C(F)(F)F)c1,inactive
12,CCCCSP(=O)(SCCCC)SCCCC,inactive
13,CN(C)C(=O)Nc1cccc(C(F)(F)F)c1,inactive
14,C#CC(C)(C)NC(=O)c1cc(Cl)cc(Cl)c1,inactive
15,O=c1ccc(=O)[nH][nH]1,inactive
16,CCc1cccc(C)c1N(C(=O)CCl)C(C)COC (configuration not stated),inactive
17,CN1COCN(Cc2cnc(Cl)s2)C1=N[N+](=O)[O-],inactive
18,CCCSP(=O)(OCC)Oc1ccc(Br)cc1Cl (configuration not stated),inactive
